High-throughput results deposited in PubChem BioAssay by National Center for Advancing Translational Sciences (NCATS).
Sampled rows, rich in hits. Any-hit rate of the full collection: about 8%.
SW480 rerep – A quantitative high throughput screen for small molecules that induce DNA re-replication in SW480 colon adenocarcinoma cells; SW480 DNA re-replication, Hoechst DNA content imaging, 48 h; Potency, µM (doses to about 46.1 µM), actives largely listed as activators; 340,000 compounds, 1.8% hits; AID 624297, 2012; further: nearly all actives have a fitted effect of over 55% in size
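Hoechst fluorescence of nuclei (405 nm excitation, 500-530 nm emission) measured by plate-scanning imager after 48 hr compound exposure at 37 C; re-replication scored as increased number of nuclei with elevated intensity.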
HT1080-NT tox – qHTS for induction of synthetic lethality in tumor cells producing 2HG: qHTS for the HT-1080-NT fibrosarcoma cell line | 360,000 compounds, 1.6% hits | HT-1080-NT fibrosarcoma viability, CellTiter-Glo ATP luminescence, 48 h | AID 686970, 2013 | Potency, µM (top dose mostly 46.1 µM), most hits filed as cytotoxic;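 further: NT is the 2HG producing partner of a matched IDH1 knockdown line; nearly all actives have a fitted effect of over 55% in size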
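Read-out is CellTiter-Glo luminescence after 10 minutes at room temperature, following 48 hours' compound treatment of HT-1080-NT cells (750 cells/well, RPMI, 5% FBS, 37 degrees C).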
HT1080 IDH1KD tx – qHTS for induction of synthetic lethality in tumor cells producing 2HG: qHTS for the HT-1080-IDH1KD cell line; Potency, µM (highest dose often 46.1 µM), usual class: cytotoxic; 360,000 compounds, 2% hits; HT-1080 IDH1 knockdown viability, ATP luminescence, 48 h
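After a 2 h attachment period, IDH1KD HT-1080 cells took pin-transferred compound for 48 h at 37 °C; ATP-based luminescence after 10 min room-temperature reagent incubation reported viability.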
KB-3-1 cytotox – qHTS assay for MDR1-selective chemotherapeutics: Primary screen using the parental adenocarcinoma cell KB-3-1 | Potency, µM (titrated, usually from 46.1 µM), usual class: cytotoxic | 400,000 compounds, 1.4% hits | KB-3-1 viability, CellTiter-Glo ATP luminescence, 72 h; further: nearly all actives have a fitted effect of over 60% in size
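KB-3-1 parental drug-naive adenocarcinoma cells in DMEM/10% FBS, incubated 72 h at 37 C with pin-transferred compounds across a concentration series. Viability by CellTiter-Glo luminescence; concentration-response curves fitted after normalization.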
MCF10A rerep – A quantitative high throughput screen for small molecules that induce DNA re-replication in MCF 10a normal breast cells | 350,000 compounds, 2.9% hits | MCF 10A DNA re-replication, Hoechst nuclear intensity, 48 h | Potency, µM (highest dose often 46.1 µM), actives largely listed as activators | AID 624296, 2012; further: nearly all actives have a fitted effect of over 50% in size
KB-V1 MDR tox – qHTS assay for MDR1-selective chemotherapeutics: Primary screen using the drug-selected MDR subline cells KB-V1; KB-V1 MDR cells viability, CellTiter-Glo, 72 h; Potency, µM (highest dose often 46.1 µM), hits mostly cytotoxic; 400,000 compounds, 3.4% hits; further: nearly all actives have a fitted effect of over 60% in size
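Readout: CellTiter-Glo luminescence, 10 min after addition. Cells: KB-V1 MDR subline, 72 h at 37 degrees C with compound. Analysis: corrected, normalized data fitted to concentration-effect curves.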
A number is an active result; . = inactive; ? = inconclusive; / = not tested or not shown; [ ] = remark or other dose. The call rests on the fitted dose curve; in most records, active means well fitted curve in the direction sought with a large enough effect; inconclusive means small, poorly fitted or top-dose-only effect, or another doubt; inactive means no such curve, though single readings can be large; an effect the other way counts as inactive or inconclusive.

SMILES | SW480 rerep | HT1080-NT tox | HT1080 IDH1KD tx | KB-3-1 cytotox | MCF10A rerep | KB-V1 MDR tox
Cc1ccc(N(CC(=O)Nc2ccc3c(c2)OCCO3)S(C)(=O)=O)cc1 | . | . | . | . | . | .
Oc1ccccc1C=NN=Cc1ccccc1Cl | . | . | . | . | . | ?
CCCn1nnc(NC(=O)c2cc(Br)cc(Br)c2OC)n1 | . | . | . | . | . | 16µM
CC1(C(=O)NCC2CC2)Cc2c(-c3cccc(C(F)(F)F)c3)ccnc2O1 (stereo not drawn) | / | ? | 21µM | ? | / | ?
C(=C\c1ccccc1)/CN1CCN(C(c2ccccc2)c2nnnn2C2CCCC2)CC1 (stereo not drawn) | / | ? | ? | . | / | .
CNC(=S)N/N=C/c1ccc(-c2cccc(C(=O)O)c2)o1 | . | ? | ? | 15µM | . | 21µM
CS(=O)(=O)c1ccc(C(=O)OCC(=O)NCc2cccs2)cc1[N+](=O)[O-] | 9.2µM | ? | . | ? | 4.11µM | ?
Cc1ccc(S(=O)(=O)n2ccc3c(OCCOCCSCC(NC(=O)OC(C)(C)C)C(=O)O)cccc32)cc1 (stereo not drawn) | . | . | . | . | ? | ?
Cc1cc(-c2n[nH]c(=S)n2/N=C/c2ccc(Cl)c([N+](=O)[O-])c2)n[nH]1 | ? | 6.51µM | 4.61µM | ? | ? | .
Cc1cc(C)c(/C=N/NC(N)=O)c(C)c1/C=N/NC(N)=O | . | . | . | 3.7µM | ? | ?
COC(=O)c1ccc(NC(=O)CSc2nc3cc4ccccc4cc3[nH]2)cc1 | / | / | / | . | / | .
O=C(NC1CCCC1)C(c1ccc(F)cc1)N(Cc1ccc(F)cc1)C(=O)c1ccn[nH]1 (stereo not drawn) | . | . | . | ? | ? | .
COc1ccc(C(=O)CC(=O)c2ccc(C(C)(C)C)cc2)cc1 | . | . | . | . | ? | ?
CC(C)CN(CC(C)C)S(=O)(=O)N1CCC(C(=O)N2CCc3ccccc3C2)CC1 | . | . | . | . | ? | ?
CC1CCN(c2nc3ccc(C(=O)NCc4ccccc4Cl)cc3s2)CC1 | / | / | / | . | / | .
CC(Cc1cccc(C(F)(F)F)c1)NCCOC(=O)c1ccccc1 (stereo not drawn) | . | . | . | . | . | .
CC(C)CC(=O)c1c(O)c(C=O)c(O)c2c1O[C@@]1(C)[C@@H](C2)C[C@H]2C[C@@H]1C2(C)C | . | . | . | . | . | .
Cn1nc(CC(=O)NC2CCCCCCCCCCC2)c2ccccc2c1=O | . | . | . | ? | . | .
CCOC(=O)C1=C(O)c2ccccc2C(=O)/C1=C\c1ccc(CC)cc1 | 6.51µM | 11.2µM | 8.91µM | 11.6µM | 8.2µM | ?
COc1ccc(OC(=O)C(C)N2C(=O)c3ccccc3C2=O)cc1 (stereo not drawn) | . | . | . | . | . | .
CCC(C)NC(=O)CSc1ccc(S(=O)(=O)N(C)C2CCCCC2)cn1 (stereo not drawn) | . | . | . | . | . | 12µM
O=C(COc1ccccc1C(=O)OCC(=O)Nc1cccc2ccccc12)Nc1ccc(Br)cc1 | / | / | / | . | / | .
COc1ccccc1-c1sc2ccccc2c1-c1ccccc1OC | .[9.22 µM] | . | . | . | . | .
Cc1csc(SCC(=O)Nc2sccc2C(N)=O)n1 | . | . | . | . | . | .
COc1ccccc1C(CCNS(=O)(=O)c1ccc(C)cc1)c1ccco1 (stereo not drawn) | . | . | . | . | 13µM | ?
Cc1ccccc1CNC(=O)c1ccc(Cn2c(SCc3ccccc3)nc3cccnc32)cc1 | / | / | / | . | / | .
Fc1cccc(Cl)c1CN1CCN(c2nc3ccccc3s2)CC1 | . | . | . | . | 16.4µM | .
O=C(/C=C/c1ccccc1)c1ccc2c3c(cccc13)CC2 | . | ? | ? | ? | 18µM | ?
